Compounds without any hit were thinned out: in the full panel of roughly 83,000, 20% have a hit.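 The test compound was applied at a single concentration to cells in 96-well plates for 48 hours, and percent growth was recorded.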 Unmarked numbers belong to inactive results. Active and inactive are the calls of the source. How the source made its calls: active means growth percent below 10; inactive means the rest.

The record followed here is PubChem BioAssay (NCI).

Common to all, as to experiment: NCI-60 one-dose screen, 48 h (100 = growth as untreated, 0 = no growth, -100 = all killed)
The test system of one experiment is HCT-15 colon. As to conditions: 10 µM unless noted.
The next experiment deals with HT29 colon. The settings on record: 10 µM unless noted.
The subject of the next experiment is SNB-75 CNS. As to conditions: 10 µM unless noted.
Another experiment relates to SNB-19 CNS. The settings on record: 10 µM unless noted.
For another experiment, the system named is U251 CNS. The settings on record: 10 µM unless noted.
The next experiment concerns PC-3 prostate. As to conditions: 10 µM unless noted.
For another experiment, the system named is SK-MEL-5 melanoma. As to conditions: 10 µM unless noted.
The subject of another experiment is UACC-62 melanoma. As to conditions: 10 µM unless noted.
The subject of another experiment is LOX IMVI melanoma. As to conditions: 10 µM unless noted.
The next experiment deals with SK-MEL-28 melanoma. The settings on record: 10 µM unless noted.
The subject of a further experiment is SK-MEL-2 melanoma. The settings on record: 10 µM unless noted.
The test system of the next experiment is EKVX NSCLC. As to conditions: 10 µM unless noted.
For a further experiment, the system named is SN12C renal. The settings on record: 10 µM unless noted.
For the next experiment, the system named is UO-31 renal. The settings on record: 10 µM unless noted.
For a further experiment, the system named is TK-10 renal. The settings on record: 10 µM unless noted.
Another experiment deals with ACHN renal. The settings on record: 10 µM unless noted.
For a further experiment, the system named is CAKI-1 renal. The settings on record: 10 µM.
For the next experiment, the system named is A498 renal. As to conditions: 10 µM unless noted.
For a further experiment, the system named is CCRF-CEM leukemia. As to conditions: 10 µM unless noted.
Another experiment relates to MOLT-4 leukemia. As to conditions: 10 µM unless noted.

Consider `COc1ccc(NS(=O)(=O)c2ccc(-c3cnc(C4CC4)o3)cc2)cc1Cl`, for which the growth in the experiment on HCT-15 colon was 29.3%; in the experiment with HT29 colon, 10.6%; with SNB-75 CNS, -2.75% (active); with SNB-19 CNS it was 43.8%; in the experiment on U251 CNS, 36%; in the experiment on PC-3 prostate it was 25.2%. Also, the growth in the experiment on SK-MEL-5 melanoma is 18.1%; in the experiment with UACC-62 melanoma, 34.1%; with LOX IMVI melanoma it was 39.5%; with SK-MEL-28 melanoma it was 66.9%; with SK-MEL-2 melanoma, 49.9%; in the experiment with EKVX NSCLC it was 38.2%. For the same molecule, the growth was 50.4% in the experiment on SN12C renal; 51.8% in the experiment with UO-31 renal; 69% in the experiment with TK-10 renal; 46.1% in the experiment on ACHN renal; -22.9% (active) in the experiment on CAKI-1 renal; 13.1% with A498 renal. Also, the growth in the experiment on CCRF-CEM leukemia was 17.2%; with MOLT-4 leukemia it was 32.4%.
Consider `CCC(=O)Nc1ccc(-c2nc(-c3cccc(O)c3)c(-c3ccnc(Br)c3)[nH]2)cc1`, for which the growth with HCT-15 colon is 78.6%; in the experiment on HT29 colon, 51.7%; with SNB-75 CNS it was 8.26% (active); with SNB-19 CNS, 58%; with U251 CNS it was 47.8%; in the experiment on PC-3 prostate it was 60.5%. Besides, the growth with SK-MEL-5 melanoma is 77%; in the experiment on UACC-62 melanoma, 34.6%; in the experiment with LOX IMVI melanoma it was 59.3%; in the experiment on SK-MEL-28 melanoma, 59.1%; in the experiment with SK-MEL-2 melanoma, 65.9%; with EKVX NSCLC, 88.4%. Moreover, the growth in the experiment with SN12C renal was 67.4%; in the experiment on UO-31 renal it was 69.7%; in the experiment on TK-10 renal, 87.6%; in the experiment on ACHN renal, 82.8%; with CAKI-1 renal it was 65.1%; with A498 renal, 70.5%. Besides, the growth was 22.4% with CCRF-CEM leukemia and 39.9% with MOLT-4 leukemia.
For `COc1ccc(/C=C/C(=O)c2nnn(-c3ccc(Br)cc3)c2C)cc1OC`, the growth was 60.7% in the experiment on HCT-15 colon; 62.2% in the experiment with HT29 colon; 81.6% in the experiment on SNB-75 CNS; 78.9% with SNB-19 CNS; 86.8% in the experiment on U251 CNS; 75.3% in the experiment on PC-3 prostate. Besides, the growth is 63.9% in the experiment with SK-MEL-5 melanoma; 62% with UACC-62 melanoma; 43.5% in the experiment on LOX IMVI melanoma; 96.5% with SK-MEL-28 melanoma; 88.6% in the experiment with SK-MEL-2 melanoma; 62.3% with EKVX NSCLC. Moreover, the growth in the experiment with SN12C renal is 80.2%; in the experiment with UO-31 renal, 66.7%; in the experiment on TK-10 renal it was 95.4%; in the experiment on ACHN renal, 86%; in the experiment on CAKI-1 renal it was 83.4%; in the experiment on CCRF-CEM leukemia it was 66.4%. In the experiment on MOLT-4 leukemia, the growth is 78.4%.
Regarding `COc1cc(/C=C/C(=O)c2ccc(NC(=O)COc3cccc4cccnc34)cc2)cc(OC)c1OC`, the growth is 50.3% in the experiment on HCT-15 colon; 81.2% with HT29 colon; 82.4% in the experiment with SNB-75 CNS; 73.7% in the experiment on SNB-19 CNS; 83.8% with U251 CNS; 84.6% in the experiment with PC-3 prostate. The growth with SK-MEL-5 melanoma is 73.2%; in the experiment with UACC-62 melanoma, 70.1%; with LOX IMVI melanoma, 42.5%; in the experiment with SK-MEL-28 melanoma, 95.2%; with SK-MEL-2 melanoma it was 96.5%; in the experiment with EKVX NSCLC, 82%. Besides, the growth with SN12C renal was 75.4%; with UO-31 renal it was 67.7%; in the experiment with TK-10 renal, 147%; in the experiment on ACHN renal, 80.2%; in the experiment with CAKI-1 renal, 84.8%; in the experiment with CCRF-CEM leukemia, 26.5%. In the experiment on MOLT-4 leukemia, the growth is 41%.
In the case of `COc1c([C@@H](CC(C)C)OC(C)=O)ccc2c1C(=O)OCc1cc(C)cc(O)c1O2`, the growth in the experiment on HCT-15 colon is 17.3%; in the experiment with HT29 colon, 13.5%; in the experiment with SNB-75 CNS, 50.6%; with SNB-19 CNS it was 36.3%; in the experiment on U251 CNS, 20.1%; with PC-3 prostate it was 29.8%. Also, the growth in the experiment with SK-MEL-5 melanoma is 8.29% (active); in the experiment with UACC-62 melanoma it was 31.3%; with LOX IMVI melanoma it was 27.5%; in the experiment with SK-MEL-28 melanoma, 59.1%; in the experiment with SK-MEL-2 melanoma it was 22.2%; with EKVX NSCLC, 37.6%. The growth in the experiment with SN12C renal is 27.8%; with UO-31 renal, 32.3%; in the experiment with TK-10 renal it was 33.6%; in the experiment on ACHN renal, 16.1%; with A498 renal, 61.5%; in the experiment with CCRF-CEM leukemia, 31.4%. Besides, the growth with MOLT-4 leukemia was 21.3%.
In the case of `IP(CCCCCCCCCCSc1n(Cc2ccc3ccccc3c2)c(-c2ccccc2)c(-c2ccccc2)[n+]1Cc1ccc2ccccc2c1)(c1ccccc1)(c1ccccc1)c1ccccc1`, the growth with HCT-15 colon was -68.3% (active); in the experiment on HT29 colon, -59.4% (active); in the experiment on SNB-75 CNS, -52.6% (active); in the experiment with SNB-19 CNS, -84.8% (active); in the experiment on U251 CNS it was -68.5% (active); in the experiment on PC-3 prostate, -80.4% (active). The growth in the experiment on SK-MEL-5 melanoma is -98.3% (active); in the experiment with UACC-62 melanoma, -73.6% (active); with LOX IMVI melanoma, -78.1% (active); with SK-MEL-28 melanoma, -83.7% (active); in the experiment with SK-MEL-2 melanoma, -59.5% (active); with EKVX NSCLC, -68.2% (active). For the same molecule, the growth in the experiment on SN12C renal is -72.2% (active); in the experiment on UO-31 renal it was -4.18% (active); in the experiment on TK-10 renal, -68.3% (active); in the experiment on ACHN renal, -28% (active); in the experiment on CAKI-1 renal, -91.4% (active); with CCRF-CEM leukemia it was -33.7% (active). Further, the growth in the experiment with MOLT-4 leukemia is -53.6% (active).
Turning to `COc1cc(C(=O)C[n+]2ccc3ccccc3c2)cc(OC)c1OC`, the growth with HCT-15 colon is 98%; in the experiment with HT29 colon it was 95.2%; in the experiment on SNB-75 CNS, 90%; with SNB-19 CNS, 93.5%; in the experiment on U251 CNS it was 98.3%; in the experiment with PC-3 prostate it was 88.8%. For the same molecule, the growth in the experiment on SK-MEL-5 melanoma is 99.8%; in the experiment on UACC-62 melanoma, 91.4%; with LOX IMVI melanoma, 97.4%; in the experiment on SK-MEL-28 melanoma, 106%; in the experiment with SK-MEL-2 melanoma, 102%; with EKVX NSCLC, 98.6%. The growth in the experiment on SN12C renal is 90.4%; in the experiment with UO-31 renal, 94.2%; with TK-10 renal it was 112%; with ACHN renal, 106%; with CAKI-1 renal it was 92.6%; in the experiment with CCRF-CEM leukemia, 97%. Besides, in the experiment with MOLT-4 leukemia, the growth was 106%.
Consider `O=c1c2c(O)cccc2oc2c3c(cc(O)c12)O[C@H]1OC=C[C@@H]31`, for which the growth in the experiment on HCT-15 colon is 87.8%; in the experiment on HT29 colon, 88.9%; with SNB-75 CNS it was 85.7%; with SNB-19 CNS it was 96.8%; with U251 CNS, 92.9%; with PC-3 prostate, 90.1%. The growth was 81.1% in the experiment with SK-MEL-5 melanoma; 81% in the experiment with UACC-62 melanoma; 87.4% in the experiment with LOX IMVI melanoma; 108% in the experiment on SK-MEL-28 melanoma; 95.5% in the experiment on SK-MEL-2 melanoma; 42.8% with EKVX NSCLC. Further, the growth in the experiment with SN12C renal is 92.6%; in the experiment on UO-31 renal, 79.3%; in the experiment on TK-10 renal, 89.5%; in the experiment with ACHN renal, 74.9%; in the experiment on A498 renal, 89.1%; in the experiment with CCRF-CEM leukemia it was 92.7%. The growth in the experiment on MOLT-4 leukemia is 88.5%.
